Inconclusive results are not listed. Calls of active or inactive are those of the source. Rule for the calls: active = hit-call score of the fitted dose curve at least 0.9, where 1 is the maximum; inconclusive = response in the unintended direction; inactive = score below 0.9.
What was measured:
[1] = ACEA_AR_agonist_AUC_viability: ACEA Biosciences xCELLigence Real-Time Cell Analysis on Androgen Receptor Agonism for Viability (AID 2283775);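 for AC50: viability read 80 hours after compound addition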
Outline: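 Real-time impedance tracking of 22Rv1 growth, readings every 5 min for 5 h then hourly; area-under-curve viability endpoint at 80 hours, relative to DMSO. Compounds at eight concentrations, 1:4 steps, top 100 uM, n = 2.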

[2] = ACEA_AR_antagonist_AUC_viability: ACEA Biosciences xCELLigence Real-Time Cell Analysis on Androgen Receptor Antagonism for Viability (AID 2283776);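 note: 22Rv1 human prostate cancer cells growing on impedance electrode plates; hits lower the growth signal relative to DMSO meaning cytotoxicity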
Outline: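 Impedance read-out (RT-CES): area under growth curve at 80 h post-dose, loss of signal scored vs DMSO baseline. 22Rv1 cells; 8-pt 1:4 series, top 100 uM final, ≤0.5% DMSO; biological duplicate.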

[3] = ACEA_ER_AUC_viability: ACEA Biosciences xCELLigence Real-Time Cell Analysis on Estrogen Receptor Agonism for Viability (AID 2283782);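 note: continuous compound exposure with impedance area under curve over 80 h; hit means loss of impedance signal meaning reduced cell growth or viability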
Outline: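 T47D cells preconditioned in phenol red-free RPMI with charcoal-stripped FBS, then dosed with 8-point 1:4 series from 100 uM (up to 0.5% DMSO). Impedance monitored up to ~80 h; area-under-curve loss versus DMSO taken as viability.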

[4] = STM_H9_NormalizedViability: Cytotoxicity Assessment at 120 hours in the Stemina devTOX quickPredict H9 human embryonic stem cell (hESC)-based Assay (AID 2283784)
Outline: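 Pluripotent H9 hESCs were exposed, with chemical and media replaced every 24 h. Viability was read by CellTiter-Fluor fluorescence, background-corrected and normalized to the 0.1% DMSO neutral control per plate. Loss of signal was fitted.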

AR (gene 367) [5] = target: AR (gene 367) (UniProt P10275); assay: ACEA_AR_agonist_80hr: ACEA Biosciences xCELLigence Real-Time Cell Analysis on Androgen Receptor Agonism for Proliferation (AID 2283783);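 note: hits increase impedance growth signal above DMSO baseline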
Chain of AR (gene 367) (P10275 whole entry, looked up): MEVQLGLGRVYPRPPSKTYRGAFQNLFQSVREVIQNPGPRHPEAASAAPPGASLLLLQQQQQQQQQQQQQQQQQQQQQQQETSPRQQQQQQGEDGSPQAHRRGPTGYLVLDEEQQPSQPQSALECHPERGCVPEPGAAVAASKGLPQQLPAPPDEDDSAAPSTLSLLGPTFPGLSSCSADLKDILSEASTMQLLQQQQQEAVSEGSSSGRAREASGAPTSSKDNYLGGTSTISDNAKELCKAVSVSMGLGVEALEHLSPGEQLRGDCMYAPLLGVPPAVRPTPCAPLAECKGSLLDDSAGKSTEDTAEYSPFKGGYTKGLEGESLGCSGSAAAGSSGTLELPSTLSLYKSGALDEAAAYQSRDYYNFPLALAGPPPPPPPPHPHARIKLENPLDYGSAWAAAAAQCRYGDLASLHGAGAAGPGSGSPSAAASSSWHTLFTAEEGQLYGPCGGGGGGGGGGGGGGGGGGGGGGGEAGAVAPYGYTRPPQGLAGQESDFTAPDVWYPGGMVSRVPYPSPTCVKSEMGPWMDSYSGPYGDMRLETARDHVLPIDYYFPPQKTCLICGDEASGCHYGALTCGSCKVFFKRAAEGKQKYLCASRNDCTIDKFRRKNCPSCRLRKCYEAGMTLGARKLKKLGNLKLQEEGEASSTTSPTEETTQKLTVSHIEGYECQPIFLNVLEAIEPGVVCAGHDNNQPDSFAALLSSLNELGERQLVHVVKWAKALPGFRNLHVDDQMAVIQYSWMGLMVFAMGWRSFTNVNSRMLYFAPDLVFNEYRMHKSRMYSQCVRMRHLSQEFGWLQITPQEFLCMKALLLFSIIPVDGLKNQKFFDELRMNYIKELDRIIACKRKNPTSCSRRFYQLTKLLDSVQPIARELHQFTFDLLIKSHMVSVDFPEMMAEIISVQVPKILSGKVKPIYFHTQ
Outline: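 Proliferation of 22Rv1 prostate cancer cells tracked by electrical impedance, endpoint taken at 80 hours after dosing. Eight-point 1:4 dilutions from 100 uM maximum final, duplicate; testosterone and MG132 as positive controls, assay media as negative.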

AR (gene 367) [6] = target: AR (gene 367) (UniProt P10275); assay: ACEA_AR_antagonist_80hr: ACEA Biosciences xCELLigence Real-Time Cell Analysis on Androgen Receptor Antagonism for Proliferation (AID 2283787);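 note: 22Rv1 human prostate cancer cells with growth followed by electrical impedance; hits lower the impedance growth signal relative to DMSO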
Outline: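 22Rv1 cells in assay medium, growth tracked by electrical impedance; compounds eight-point 1:4 dilutions from 100 uM final, duplicate plates. Endpoint at 80 h; loss of signal versus DMSO.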

With `COc1cc(Cl)c(OC)cc1Cl` the outcome [1] was “inactive”, the outcome [2] was “inactive” and the outcome [3] was “inactive”.

For `COc1cc(OC)nc(NC(=O)NS(=O)(=O)c2ncccc2OCC(F)(F)F)n1`, the outcome [1] was “inactive” and the outcome [4] was “inactive”.

In the case of `N#Cc1c[nH]cc1-c1cccc2c1OC(F)(F)O2`, the AC50 [1] was 32.5 µM (active), the outcome [3] was “inactive” and the AC50 [4] was 76.4 µM (active).

For `CC1(C)C(C(=O)OC(C#N)c2cccc(Oc3ccccc3)c2)C1(C)C` (stereo unspecified), the AC50 [1] was 50 µM (active), the AC50 [2] was 50 µM (active) and the AC50 [3] was 89.4 µM (active).

In the case of `CCSC(=O)N1CCCCCC1`, the outcome [1] was “inactive”, the outcome [2] was “inactive” and the outcome [3] was “inactive”.

For `CC1(C)CON(Cc2ccccc2Cl)C1=O`, the outcome [1] was “inactive”, the AC50 [2] was 18.6 µM (active) and the outcome [4] was “inactive”.

In the case of `CCOc1cc(C(C)(C)C)ccc1C1COC(c2c(F)cccc2F)=N1` (stereo unspecified), the AC50 [1] was 24 µM (active), the AC50 [2] was 19.1 µM (active) and the AC50 [3] was 51.2 µM (active). The outcome (AR (gene 367) [5]) was “inactive” and the AC50 (AR (gene 367) [6]) was 13.2 µM (active).

In the case of `CCCCC(C#N)(Cn1cncn1)c1ccc(Cl)cc1` (stereo unspecified), the AC50 [1] was 83.1 µM (active), the AC50 [2] was 79 µM (active) and the outcome [3] was “inactive”. For the same compound, the AC50 [4] was 56 µM (active).

With `Nc1c(Cl)c(Cl)nc(C(=O)O)c1Cl` the outcome [1] was “inactive”, the outcome [2] was “inactive” and the outcome [3] was “inactive”.

For `CCCN(CC)CC1COC2(CCC(C(C)(C)C)CC2)O1` (stereo unspecified), the AC50 [1] was 77.3 µM (active), the AC50 [2] was 77.7 µM (active) and the AC50 [3] was 81 µM (active). For the same compound, the outcome [4] was “inactive”.

In the case of `OC(c1ccc(Cl)cc1)(c1ccc(Cl)cc1)C(Cl)(Cl)Cl`, the AC50 [1] was 14.5 µM (active), the AC50 [2] was 13 µM (active) and the AC50 [3] was 26.4 µM (active).

For `Nc1cnn(-c2ccccc2)c(=O)c1Cl`, the outcome [1] was “inactive”, the outcome [2] was “inactive” and the outcome [3] was “inactive”.

For `N#CN=C1SCCN1Cc1ccc(Cl)nc1`, the outcome [1] was “inactive”, the outcome [2] was “inactive” and the outcome [4] was “inactive”.

For `CS(=O)(=O)c1cc(C(F)(F)F)ccc1C(=O)c1cnoc1C1CC1`, the outcome [2] was “inactive”, the outcome [3] was “inactive” and the outcome [4] was “inactive”.

With `O=C(O)c1c(Cl)ccc2cc(Cl)cnc12` the outcome [2] was “inactive” and the outcome [3] was “inactive”.

For `CNC(=O)Oc1cccc2ccccc12`, the AC50 [2] was 24.8 µM (active) and the outcome [3] was “inactive”.

For `Clc1cccc(C(Cl)(Cl)Cl)n1`, the outcome [1] was “inactive”, the outcome [2] was “inactive” and the outcome [3] was “inactive”. The outcome [4] was “inactive” and the outcome (AR (gene 367) [6]) was “inactive”.

With `CCCCOCN(C(=O)CCl)c1c(CC)cccc1CC` the AC50 [1] was 85.2 µM (active), the AC50 [2] was 70.9 µM (active) and the AC50 [3] was 87.6 µM (active). For the same compound, the AC50 (AR (gene 367) [5]) was 10.5 µM (active) and the AC50 (AR (gene 367) [6]) was 75.7 µM (active).

For `CCCCC(O)(Cn1cncn1)c1ccc(Cl)cc1Cl` (stereo unspecified), the AC50 [1] was 69.8 µM (active), the AC50 [2] was 50 µM (active) and the AC50 [3] was 75.5 µM (active). For the same compound, the outcome (AR (gene 367) [5]) was “inactive”, the AC50 [4] was 78.3 µM (active) and the AC50 (AR (gene 367) [6]) was 57.3 µM (active).

With `COC(=O)N(C(=O)N1CO[C@@]2(C(=O)OC)Cc3cc(Cl)ccc3C2=N1)c1ccc(OC(F)(F)F)cc1` the AC50 [1] was 18.3 µM (active), the AC50 [2] was 18.5 µM (active) and the AC50 [3] was 69.2 µM (active). For the same compound, the AC50 (AR (gene 367) [6]) was 40 µM (active).

With `CO/N=C(/C1=NOCCO1)c1ccccc1Oc1ncnc(Oc2ccccc2Cl)c1F` the AC50 [1] was 43 µM (active), the AC50 [2] was 55.5 µM (active) and the AC50 [3] was 91.8 µM (active). For the same compound, the AC50 [4] was 35.2 µM (active).

With `CC(C)Oc1cccc(NC(=O)c2ccccc2C(F)(F)F)c1` the outcome [1] was “inactive”, the outcome [2] was “inactive” and the outcome [3] was “inactive”.

Source: PubChem BioAssay (EPA / NIEHS)
